Data taken from PubChem BioAssay (EPA / NIEHS).
Several values for one entry are separate records, joined by “and”; a condition that tells them apart may be missing. Equal values may be shown once. Activity calls are given as the source filed them. How the source made its calls: active means hit-call score of the fitted dose curve at least 0.9, where 1 is the maximum; inactive means score below 0.9.

What was measured:
[1] = read-out: Interleukin 17F (IL17F), IL17F (gene 112744); assay: BSK_BT_xIL17F: BioMAP Diversity Plus: BT Assay for Interleukin 17F (IL17F) Biomarker Activity (AID 2284243); settings: primary human B cells with PBMC
Procedure, shortened: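 Measures secreted IL-17F from a human B cell plus PBMC co-culture at 24 h post-dose by Luminex xMAP, with DMSO defining baseline activity.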

[2] = read-out: Actin alpha 1 (ACTA1), ACTA1 (gene 58); assay: BSK_MyoF_ACTA1: BioMAP Diversity Plus: MyoF Assay for Actin alpha 1 (ACTA1) Biomarker Activity (AID 2284244); settings: primary human lung fibroblasts
Procedure, shortened: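 Human lung fibroblast (MyoF system) cultures dosed with test chemical; alpha-SMA measured by ELISA 24 h after dosing, normalized to DMSO control. Cytotoxicity tracked in parallel cultures by SRB total-protein staining.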

[3] = read-out: Interleukin 2 (IL2), IL2 (gene 3558); assay: BSK_BT_xIL2: BioMAP Diversity Plus: BT Assay for Interleukin 2 (IL2) Biomarker Activity (AID 2284245); settings: primary human B cells with PBMC
Procedure, shortened: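 Human B cell plus PBMC co-culture, 24 h after chemical dosing; secreted IL-2 quantified by Luminex xMAP multiplex, fitted for signal gain against DMSO baseline.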

[4] = read-out: Basic fibroblast growth factor (bFGF), FGF2 (gene 2247); assay: BSK_MyoF_bFGF: BioMAP Diversity Plus: MyoF Assay for Basic fibroblast growth factor (bFGF) Biomarker Activity (AID 2284246); settings: primary human lung fibroblasts
Procedure, shortened: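 Human lung fibroblast cultures were dosed and measured 24 h later in 96-well format. bFGF biomarker levels quantified by ELISA, with activity fitted in the positive direction against DMSO.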

[5] = read-out: Collagen IV, COL4A1 (gene 1282); assay: BSK_MyoF_CollagenIV: BioMAP Diversity Plus: MyoF Assay for Collagen IV Biomarker Activity (AID 2284247); settings: primary human lung fibroblasts
Procedure, shortened: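 Primary human lung fibroblasts (MyoF system) dosed 24 h; Collagen IV measured by ELISA. Activity fitted in positive direction against DMSO; cytotoxicity tracked by SRB total-protein staining in parallel cultures.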

[6] = read-out: Plasminogen activator inhibitor-1 (PAI1), SERPINE1 (gene 5054); assay: BSK_MyoF_PAI1: BioMAP Diversity Plus: MyoF Assay for Plasminogen activator inhibitor-1 (PAI1) Biomarker Activity (AID 2284256); settings: primary human lung fibroblasts
Procedure, shortened: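 Activity reflects increased PAI-1, determined by ELISA and compared with DMSO, in human lung fibroblasts treated for 24 h.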

[7] = read-out: Interleukin-8 (IL8), CXCL8 (gene 3576); assay: BSK_MyoF_IL8: BioMAP Diversity Plus: MyoF Assay for Interleukin-8 (IL8) Biomarker Activity (AID 2284261); settings: primary human lung fibroblasts
Procedure, shortened: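 In this multiplexed primary-cell system, fibroblasts from human lung are treated with chemicals, and IL-8 is detected by ELISA at 24 h, with DMSO serving as the negative reference.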

[8] = read-out: Decorin, DCN (gene 1634); assay: BSK_MyoF_Decorin: BioMAP Diversity Plus: MyoF Assay for Decorin Biomarker Activity (AID 2284265); settings: primary human lung fibroblasts
Procedure, shortened: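 Lung fibroblast cultures, 24 h chemical exposure. Decorin by ELISA, positive fitting direction, DMSO baseline.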

[9] = BSK_MyoF_SRB: Viability Assessment in the BioMAP Diversity Plus: MyoF Assay (AID 2284267); settings: primary human lung fibroblasts;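 further: total protein by SRB absorbance in parallel cultures as cytotoxicity measure; cells assessed 24 h after compound addition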
Procedure, shortened: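 Human lung fibroblasts, 24 h after chemical dosing; total protein measured by 0.1% sulforhodamine B staining after 10% TCA fixation, read at 560 nm, fitted relative to DMSO baseline.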

[10] = read-out: Matrix Metallopeptidase 1 (MMP1), MMP1 (gene 4312); assay: BSK_MyoF_MMP1: BioMAP Diversity Plus: MyoF Assay for Matrix Metallopeptidase 1 (MMP1) Biomarker Activity (AID 2284268); settings: primary human lung fibroblasts
Procedure, shortened: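 MMP1 measured by ELISA 24 h after dosing primary human lung fibroblasts; cytotoxicity checked in parallel cultures by sulforhodamine B total-protein staining read at 560 nm.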

[11] = read-out: TIMP metallopeptidase inhibitor 1 (TIMP1), TIMP1 (gene 7076); assay: BSK_MyoF_TIMP1: BioMAP Diversity Plus: MyoF Assay for TIMP metallopeptidase inhibitor 1 (TIMP1) Biomarker Activity (AID 2284269); settings: primary human lung fibroblasts
Procedure, shortened: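 Fibroblasts from human lung are dosed with chemical, cultured 24 h, and assayed for TIMP-1 by ELISA. Increases over the DMSO baseline are scored, with SRB total-protein staining run in parallel for cytotoxicity.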

[12] = read-out: Monokine induced gamma interferon (MIG), CXCL9 (gene 4283); assay: BSK_KF3CT_MIG: BioMAP Diversity Plus: KF3CT Assay for Monokine induced gamma interferon (MIG) Biomarker Activity (AID 2284248); settings: primary human keratinocytes with fibroblasts
Procedure, shortened: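 The assay uses a co-culture of human keratinocytes and foreskin fibroblasts. Measurement occurs 24 hours after dosing, with MIG detected by ELISA and the DMSO control as baseline.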

[13] = read-out: Collagen I, COL1A1 (gene 1277); assay: BSK_hDFCGF_CollagenI: BioMAP Diversity Plus: hDFCGF Assay for Collagen I Biomarker Activity (AID 2284250); settings: primary human foreskin fibroblasts
Procedure, shortened: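 Primary human foreskin fibroblasts exposed to chemical for 24 h; Collagen I levels measured by ELISA. Cytotoxicity checked by SRB total-protein staining in parallel cultures.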

[14] = read-out: Interferon-inducible T-cell alpha chemoattractant (ITAC), CXCL11 (gene 6373); assay: BSK_hDFCGF_ITAC: BioMAP Diversity Plus: hDFCGF Assay for Interferon-inducible T-cell alpha chemoattractant (ITAC) Biomarker Activity (AID 2284251); settings: primary human foreskin fibroblasts
Procedure, shortened: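 Fibroblasts (human foreskin, primary) are treated with chemical, cultured 24 h, then assayed for I-TAC by ELISA. Overt toxicity is checked in parallel cultures by sulforhodamine B staining of total protein at the same time point.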

[15] = read-out: Plasminogen activator inhibitor-1 (PAI1), SERPINE1 (gene 5054); assay: BSK_KF3CT_PAI1: BioMAP Diversity Plus: KF3CT Assay for Plasminogen activator inhibitor-1 (PAI1) Biomarker Activity (AID 2284252); settings: primary human keratinocytes with fibroblasts
Procedure, shortened: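 Human keratinocyte/foreskin fibroblast co-culture dosed for 24 h; PAI-1 measured by ELISA, fitted in positive direction against DMSO baseline. Parallel SRB total-protein staining (0.1% SRB, 560 nm) assesses overt cytotoxicity.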

[16] = read-out: Interleukin-8 (IL8), CXCL8 (gene 3576); assay: BSK_KF3CT_IL8: BioMAP Diversity Plus: KF3CT Assay for Interleukin-8 (IL8) Biomarker Activity (AID 2284254); settings: primary human keratinocytes with fibroblasts
Procedure, shortened: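 ELISA detection of IL-8 from a human skin co-culture, keratinocytes with foreskin fibroblasts, at 24 h following chemical exposure, with gain of signal scored against DMSO controls.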

[17] = read-out: Intercellular Adhesion Molecule 1 (ICAM1), ICAM1 (gene 3383); assay: BSK_BE3C_ICAM1: BioMAP Diversity Plus: BE3C Assay for Intercellular Adhesion Molecule 1 (ICAM1) Biomarker Activity (AID 2284278); settings: primary human bronchial epithelial cells
Procedure, shortened: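 Primary human bronchial epithelial cells in BE3C system, 24 h after chemical dosing; cell-surface ICAM-1 measured by ELISA relative to DMSO. Parallel SRB staining (0.1% SRB after 10% TCA fixation, read at 560 nm) assessed cytotoxicity.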

Measured: AC50

N#[N+]c1ccc2c(S(=O)(=O)[O-])cccc2c1O
not listed: [12] | [13] | [14] | [15] | [16] | [17]
inactive: all other assays above

O=C1CCCN1CCO
inactive: [12] | [13] | [14] | [15] | [16] | [17]

CCOC(=O)c1ccccc1C(=C1C=C(Br)C(=O)C(Br)=C1)c1cc(Br)c(O)c(Br)c1
active: [12] 4.3 µM and 3.96 µM | [13] 3.27 µM | [14] 4.39 µM and 4.49 µM | [15] 3.18 µM and 3.06 µM | [17] 5.49 µM and 5.66 µM
inactive: [16]

CCOc1nc(F)cc2nc(S(=O)(=O)Nc3c(Cl)cccc3C(=O)OC)nn12
not listed: [12] | [13] | [14] | [15] | [16] | [17]
inactive: all other assays above

CN1C(=O)N(C)C(O)C1O (stereo not given)
inactive: [12] | [13] | [14] | [15] | [16] | [17]

C/C=C\C/C=C/CCCCCCCCOC(C)=O
inactive: [4] | [5] | [7] | [8] | [9] | [10] | [11]
active: [1] 25.5 µM | [2] 31.9 µM | [3] 31.6 µM | [6] 20 µM

c1ccc2c(c1)ccc1ncccc12
active: [1] 20 µM
not listed: [12] | [13] | [14] | [15] | [16] | [17]
inactive: all other assays above

C=CC(=O)OCC(Br)CBr (stereo not given)
inactive: [7] | [8] | [10]
active: [1] 15.4 µM | [2] 20 µM | [3] 24.5 µM | [4] 37.5 µM | [5] 3.97 µM | [6] 7.93 µM | [9] 20 µM | [11] 20 µM

O=C(c1ccc(O)cc1)c1ccc(O)cc1O
inactive: [12] | [13] | [14] | [15] | [16] | [17]

CC1OC1C1CCC2(C)OC2C1 (stereo not given)
not listed: [12] | [13] | [14] | [15] | [16] | [17]
inactive: all other assays above
